“And” between values parts separate entries of the source, which are not always exact repeats. Identical values can stand only once. Records with an inconclusive call do not appear. Values without a mark were called inactive. The source made the active and inactive calls. Calls follow the shape of the dose curve; as a rule, active = well fitted inhibition curve with a large enough effect in the repeat runs; inconclusive = weak or mixed curves; inactive = no such curve, though single readings can be large or run the other way.
% is scaled to controls: 0 for no effect and ±100 for the full control effect; potency is read from the fitted curve at half-maximal effect.

The target in the experiment is Cytochrome P450 1A2 (Homo sapiens) (UniProt P05177). Briefly: Cytochrome P450 Family 1 Subfamily A Member 2 (CYP1A2) small molecule antagonists: luciferase reporter qHTS assay (AID 1671199). Also: nearly all actives have a fitted effect of over 50% in size. To be noted: P450-Glo CYP1A2 enzyme, luciferin luminescence, 1 h; series mostly up to 115 µM; activity change, negative = inhibition: at the top concentration. An outline of the steps: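 P450-Glo CYP1A2, 1536-well qHTS: enzyme/proluciferin substrate + cpd (DMSO), 10 min RT; NADPH regen, 1 h RT; detection reagent, 20 min; luminescence, RLU.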
Sequence of Cytochrome P450 1A2 (Homo sapiens) (P05177 whole entry, looked up): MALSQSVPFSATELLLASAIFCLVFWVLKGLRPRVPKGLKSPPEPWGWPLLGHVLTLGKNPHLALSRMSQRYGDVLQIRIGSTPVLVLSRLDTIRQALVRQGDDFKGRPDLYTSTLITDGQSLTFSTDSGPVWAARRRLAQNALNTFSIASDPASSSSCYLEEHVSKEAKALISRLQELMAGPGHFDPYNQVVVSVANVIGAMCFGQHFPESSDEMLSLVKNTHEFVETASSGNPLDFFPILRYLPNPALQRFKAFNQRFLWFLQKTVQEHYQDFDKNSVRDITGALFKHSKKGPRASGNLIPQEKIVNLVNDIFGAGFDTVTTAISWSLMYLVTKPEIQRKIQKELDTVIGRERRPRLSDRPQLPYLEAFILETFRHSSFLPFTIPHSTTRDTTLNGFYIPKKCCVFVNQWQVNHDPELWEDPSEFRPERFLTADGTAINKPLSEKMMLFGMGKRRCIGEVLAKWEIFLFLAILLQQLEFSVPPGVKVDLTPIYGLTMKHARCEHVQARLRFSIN
For orientation: A reporter such as luciferase makes a cellular process visible.
Turning to `Cc1cc(C)c(C2=C(OC(=O)CC(C)(C)C)C3(CCCC3)OC2=O)c(C)c1`, the “activity change, negative = inhibition” value is -15%. On the same count and under the same terms, the same measure for `Brc1c(Br)c(Br)c(Oc2c(Br)c(Br)c(Br)c(Br)c2Br)c(Br)c1Br`: -11% [at 23.6 µM]. Consider `CCCCOP(=O)(CCCC)OCCCC`, for which the Potency is 31.7 µM (active). For `Cn1cc(C2=C(c3cn(C4CCN(Cc5ccccn5)CC4)c4ccccc34)C(=O)NC2=O)c2ccccc21`, the “activity change, negative = inhibition” value is 11.9% [at 53 µM]. Take `C[C@@H](Oc1ccc(Cl)cc1Cl)C(=O)O`: the “activity change, negative = inhibition” value was 4.87%. In the case of `CC[C@H](C)[C@H]1O[C@]2(C=C[C@@H]1C)C[C@@H]1C[C@@H](C/C=C(\C)[C@@H](O[C@H]3C[C@H](OC)[C@@H](O[C@H]4C[C@H](OC)[C@@H](O)[C@H](C)O4)[C@H](C)O3)[C@@H](C)/C=C/C=C3\CO[C@@H]4[C@H](O)C(C)=C[C@@H](C(=O)O1)[C@]34O)O2`, the Potency is 33.3 µM (active). With `[CH3][Hg][Cl]`, the “activity change, negative = inhibition” value was -21.2%. In the case of `ClCCN1CCOCC1`, the “activity change, negative = inhibition” value was -6.15%. Take `Cc1cc(C(C)(C)c2cc(C)c(O)c(C)c2)cc(C)c1O`: the Potency is 38.6 µM (active).

Take `C=CC(=O)OCCCCOC(=O)C=C`: the Potency was 35.6 µM (active). As to `ClC1=C(Cl)[C@]2(Cl)[C@@H]3[C@@H](Cl)[C@@H](Cl)C[C@@H]3[C@@]1(Cl)C2(Cl)Cl`, the “activity change, negative = inhibition” value is -21.9%. As for `C=CC(=O)OCC(COC(=O)C=C)(COC(=O)C=C)COC(=O)C=C`, the “activity change, negative = inhibition” value was -20.1%. Consider `Oc1ccc(C(c2ccc(O)cc2)(C(F)(F)F)C(F)(F)F)cc1`, for which the “activity change, negative = inhibition” value was -21.3%. With `Clc1ccc(C(c2ccccc2Cl)C(Cl)(Cl)Cl)cc1` (stereo not drawn), the “activity change, negative = inhibition” value was -23.3% [at 53 µM].

As to `Nc1ccc([N+](=O)[O-])cc1Cl`, the Potency is 25.2 µM (active). In the case of `Cc1cc(N=Nc2ccccc2C)ccc1N`, the Potency is 1.26 µM (active) and 2 µM (active). The same measure, in the same setting: the figure for `CC(=O)c1cc(C(C)(C)C)cc2c1CCC2(C)C` is 31.7 µM (active). Regarding `CCOP(=S)(OCC)SCS(=O)(=O)CC`, the Potency is 35.6 µM (active). For the compound `Cc1ccc(CCl)cc1`, the “activity change, negative = inhibition” value is -6.41%. With `CC(C)(C)c1ccc(CSc2cnn(C(C)(C)C)c(=O)c2Cl)cc1`, the Potency was 25.2 µM (active). For `O=[N+]([O-])c1c2ccccc2cc2ccccc12`, the Potency is 0.3 µM (active).

`Oc1c(Cl)c(Cl)cc(Cl)c1Cl`: the Potency is 69.1 µM (active). In the case of `CCCN(CCC)CCc1c[nH]c2ccccc12`, the Potency is 27.9 µM (active). With `COC12CC[C@@]3(C[C@@H]1C(C)(O)C(C)(C)C)[C@H]1Cc4ccc(O)c5c4[C@@]3(CCN1CC1CC1)[C@H]2O5` (stereo partly drawn), the “activity change, negative = inhibition” value was -23.1%. `C[C@@H]1O[C@@H](O[C@@H]2C=C3CC[C@@H]4[C@H](CC[C@]5(C)[C@@H](c6ccc(=O)oc6)CC[C@]45O)[C@@]3(C)CC2)[C@H](O)[C@H](O)[C@H]1O`: the “activity change, negative = inhibition” value is 12.6% [at 53 µM].

With `CC(O)C#N` (stereo not drawn), the “activity change, negative = inhibition” value is -14.1%. For `N#CC(Cl)Cl`, the Potency was 61.6 µM (active). Turning to `COc1cc(C=O)cc2c1[C@H](COC(N)=O)[C@]1(OC(C)=O)ON2C[C@H]2[C@@H]1N2C(C)=O`, the “activity change, negative = inhibition” value was -0.164%.

On to `Oc1cc(Cl)c(Cl)c(Cl)c1`, for which the Potency was 26.8 µM (active).

`CC(=[OH+])/C=C(/C)[O-].CC(=[OH+])/C=C(\C)[O-].CC(=[OH+])/C=C(\C)[O-].[Fe]`: the “activity change, negative = inhibition” value was 0.0352%.

As for `ClC(Cl)=C(c1ccc(Cl)cc1)c1ccc(Cl)cc1`, the Potency was 5.78 µM (active) and 5.64 µM (active). On to `NNC(=O)c1ccccc1`, for which the Potency was 32.6 µM (active). As to `Nc1ccc(Cc2ccc(N)c(Cl)c2)cc1Cl`, the Potency is 27.3 µM (active).

The record behind these values is PubChem BioAssay (Tox21).
